Inhibition data for 37 compounds are collected here from ChEMBL document CHEMBL4513135, “CO-ADD screening of IQOG CSIS (Spain) compounds”.

The structures appear in SMILES notation. Entries with a potency or affinity are not part of this list.

In one assay the test system is Klebsiella pneumoniae. To be noted: Concentration 32 ug.mL-1; ASSAY_TEST Inhibition of Bacterial Growth; detection method Absorption (OD600); MEDIA CAMHB; plate type 384well; NBS; CORNING #3640; time 18 hr.
The test system of a further assay is Candida albicans. Conditions: 32 ug/mL.
The test system of another assay is Cryptococcus neoformans. To be noted: Concentration 32 ug.mL-1; ASSAY_TEST Inhibition of Fungal Growth; detection method Resazurin; Absorption (OD600-OD570); plate type 384well; NBS; CORNING #3640.

As to `CC(=O)CC(=O)N1[C@@H]2C[C@H]3CCC2(CS1(=O)=O)C3(C)C`, the Inhibition was 13.63% with Klebsiella pneumoniae, 5.03% in the assay with Candida albicans and -2.49% in the assay on Cryptococcus neoformans.

Regarding `CC1=C(C(=O)N2[C@@H]3C[C@H]4CCC3(CS2(=O)=O)C4(C)C)C(c2ccccc2)C(C#N)=C(N)O1` (stereo partly specified), the Inhibition is 14.51% in the assay on Klebsiella pneumoniae, 3.41% in the assay on Candida albicans and -6.44% in the assay with Cryptococcus neoformans.

As to `O=c1oc2cc(O)ccc2cc1-c1ccccc1`, the Inhibition in the assay on Klebsiella pneumoniae is 3.33%; in the assay on Candida albicans it was -0.21%; in the assay with Cryptococcus neoformans, -4.62%.

As for `CC(=O)Oc1cccc(C=C2N=C(c3ccccc3)OC2=O)c1`, the figures for the Inhibition in the assay on Klebsiella pneumoniae, with Candida albicans and in the assay with Cryptococcus neoformans were 1.18%, 2.1% and -5.65%, respectively.

As for `N#Cc1cc(C#N)c(N2CCC(O)CC2)nc1N`, the Inhibition with Klebsiella pneumoniae is -4.97%; with Candida albicans it was 1.52%; with Cryptococcus neoformans it was -52.44%.

Take `O=C(O)n1ccc2ccccc21`: the Inhibition in the assay on Klebsiella pneumoniae was 4.22%; in the assay on Candida albicans, 4.1%; with Cryptococcus neoformans, -3.58%.

With `COc1ccc2c(c1)cc(/C=C/[N+](=O)[O-])n2C`, the Inhibition in the assay with Klebsiella pneumoniae came to 9.01%; in the assay on Candida albicans it was 2.82%; in the assay on Cryptococcus neoformans it was 4.17%.

`N#Cc1cc(Br)cc(Br)c1N`: the Inhibition in the assay on Klebsiella pneumoniae was -0.57%; in the assay with Candida albicans, 4.77%; in the assay on Cryptococcus neoformans it was -9.46%.

With `O=C(Cc1c[nH]c2ccccc12)NN=C1CCCCCC1`, the Inhibition in the assay with Klebsiella pneumoniae was -21.31%; in the assay on Candida albicans, 1.07%; with Cryptococcus neoformans it was -2.54%.

For `O=C1OC(c2ccccc2)=NC1=Cc1ccc(Cl)cc1`, the Inhibition in the assay on Klebsiella pneumoniae was 7.19%; with Candida albicans it was 1.2%; with Cryptococcus neoformans, -3.18%.

Take `COc1nc(NC(C)=O)c(C#N)c(-c2ccccc2)c1C#N`: the Inhibition was 12.51% with Klebsiella pneumoniae, 2.3% in the assay with Candida albicans and -37.64% in the assay with Cryptococcus neoformans.

For `COc1ccccc1-c1c(C#N)c(=O)oc2c1ccc1ccccc12`, the Inhibition in the assay on Klebsiella pneumoniae is 11.02%; in the assay on Candida albicans it was 9.28%; in the assay on Cryptococcus neoformans it was -7.79%.

Turning to `CCOc1nc2nc3c(c(N)c2cc1C#N)CCCC3`, the Inhibition was -2% in the assay on Klebsiella pneumoniae, 2.23% in the assay on Candida albicans and -62.45% in the assay with Cryptococcus neoformans.

With `CC1CC(=O)Nc2c1c(Cl)nc1nc3c(c(N)c21)CCCC3` (stereo unspecified), the Inhibition is 13.46% in the assay on Klebsiella pneumoniae, 3.48% with Candida albicans and -92.92% in the assay on Cryptococcus neoformans.

In the case of `COc1ccc(C2C(C#N)=C(N)Oc3ccc4ccccc4c32)cc1OC` (stereo unspecified), the values for the Inhibition with Klebsiella pneumoniae, with Candida albicans and in the assay on Cryptococcus neoformans were 12.8%, 5.6% and -62.6%, respectively.

On to `N#Cc1cc(C#N)c(N2CCCCC2)nc1Cl`, for which the Inhibition in the assay with Klebsiella pneumoniae was 12.8%; in the assay with Candida albicans, 0.28%; with Cryptococcus neoformans it was -0.7%.

Regarding `N#Cc1c(N)nc(Cl)c(C#N)c1-c1ccccc1`, the Inhibition in the assay with Klebsiella pneumoniae was 1.22%; in the assay on Candida albicans, 6.28%; in the assay on Cryptococcus neoformans, -2.34%.

On to `CCCC(=O)NCc1c(-c2ccc(Cl)cc2)nc2ccccn12`, for which the results for the Inhibition in the assay with Klebsiella pneumoniae, with Candida albicans and with Cryptococcus neoformans were -10.71%, 1.27% and -9.45%, respectively.

Consider `COc1nc(N)c(C#N)cc1C#N`, for which the Inhibition in the assay on Klebsiella pneumoniae was 5.43%; in the assay with Candida albicans it was 3.36%; in the assay on Cryptococcus neoformans, -30.91%.

For the compound `CCOC(=O)c1c(C)[nH]c(=O)c(C#N)c1-c1ccccc1`, the Inhibition in the assay on Klebsiella pneumoniae is 10.06%; with Candida albicans, 2.08%; with Cryptococcus neoformans it was -38.24%.

In the case of `CCOc1nc2nc(C)c(C=C3CCN(Cc4ccccc4)CC3)cc2c(-c2ccccc2)c1C#N`, the Inhibition in the assay with Klebsiella pneumoniae was 20.16%; in the assay with Candida albicans, 2.44%; in the assay with Cryptococcus neoformans it was -63.91%.

Turning to `CC1Cc2c(Cl)nc3nc4c(c(N)c3c2NC1=O)CCCC4` (stereo unspecified), the values for the Inhibition in the assay with Klebsiella pneumoniae, with Candida albicans and in the assay on Cryptococcus neoformans were 8.15%, 2.83% and -81.78%, respectively.

As for `CCOC(N)=CC#N`, the values for the Inhibition with Klebsiella pneumoniae, with Candida albicans and in the assay on Cryptococcus neoformans were -6.69%, 0.84% and -10.57%, respectively.

Take `O=C(Cc1cccc2ccccc12)N/N=C/c1c[nH]c2ccccc12`: the Inhibition in the assay on Klebsiella pneumoniae is 10.96%; in the assay on Candida albicans, 1.2%; in the assay with Cryptococcus neoformans, -4.19%.

Regarding `C=C=CCN(C)Cc1cc2ccccc2n1C.O=C(O)C(=O)O`, the Inhibition was 9.39% in the assay on Klebsiella pneumoniae, 1.88% in the assay on Candida albicans and -29.39% with Cryptococcus neoformans.

With `COc1ccc(C2C(C#N)=C(N)Oc3c2ccc2ccccc32)cc1` (stereo unspecified), the Inhibition was 9.52% in the assay with Klebsiella pneumoniae, 1.55% with Candida albicans and -40.73% in the assay on Cryptococcus neoformans.

As to `CCOC(=O)C1=C(C)Oc2nc3c(c(N)c2C1c1ccccc1OC)CCC3` (stereo unspecified), the Inhibition was 16.69% in the assay on Klebsiella pneumoniae, -0.7% in the assay on Candida albicans and -2.56% with Cryptococcus neoformans.

In the case of `C=C1CN(C)c2c(C#N)cc(C#N)c(=S)n21`, the Inhibition in the assay with Klebsiella pneumoniae was 3.88%; in the assay with Candida albicans it was 4.91%; with Cryptococcus neoformans it was -13.76%.

Take `COc1cccc(C2C(C#N)=C(N)Oc3c2ccc2ccccc32)c1` (stereo unspecified): the Inhibition with Klebsiella pneumoniae is 8.5%; with Candida albicans it was 3.73%; in the assay on Cryptococcus neoformans, -38.21%.

As for `C=C1CN(C)c2c(C#N)c(-c3ccccc3)c(C#N)c(=N)n21`, the Inhibition with Klebsiella pneumoniae was 8.43%; in the assay on Candida albicans it was -0.24%; in the assay with Cryptococcus neoformans it was -51.34%.

On to `CCOC(=O)c1cc2ccccc2[nH]1`, for which the Inhibition with Klebsiella pneumoniae is 16.5%; in the assay on Candida albicans it was 2.42%; with Cryptococcus neoformans, -5.94%.

In the case of `COc1ccc(C2c3ccc4ccccc4c3OC(=NBr)C2(Br)C#N)cc1OC` (stereo unspecified), the Inhibition with Klebsiella pneumoniae was 8.89%; in the assay with Candida albicans it was 5.08%; in the assay with Cryptococcus neoformans, -80.16%.

As to `CC1=NC(=Cc2ccc([N+](=O)[O-])cc2)C(=O)O1`, the Inhibition with Klebsiella pneumoniae is -0.23%; in the assay on Candida albicans it was -0.54%; in the assay with Cryptococcus neoformans, -1.41%.

Take `CCC(CC)NNC(=O)c1cc2ccccc2n1C`: the Inhibition in the assay with Klebsiella pneumoniae was 9.15%; in the assay with Candida albicans it was 5.89%; in the assay with Cryptococcus neoformans, -1.5%.

As for `CCOC(=O)c1c(C)nc2nc3c(c(N)c2c1-c1ccc(Cl)cc1)CCCCC3`, the Inhibition in the assay with Klebsiella pneumoniae was 1.2%; in the assay with Candida albicans, -0.36%; in the assay with Cryptococcus neoformans, -57.83%.

Consider `O=Cc1c[nH]c2ccccc12` [3-FORMYLINDOLE], for which the values for the Inhibition in the assay on Klebsiella pneumoniae, in the assay on Candida albicans and with Cryptococcus neoformans were 22.42%, 1.76% and -4.21%, respectively.

As to `NC(=O)c1cc2cc(OCc3ccccc3)ccc2[nH]1`, the Inhibition was 5.14% in the assay with Klebsiella pneumoniae, 6.4% in the assay on Candida albicans and -61.34% in the assay on Cryptococcus neoformans.
